The campaign covered roughly 370,000 compounds. About 3,700 (1%) were called active. What follows is part of a selection rich in actives, with near analogues and random picks from the rest. Unmarked numbers belong to inactive results.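 How the source made its calls: active means activation above the mean over all tested compounds plus 3 SD (cut at about 0.9% in these data); inactive means the rest.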

The test concerns Nuclear hormone receptor DAF-12 (Strongyloides stercoralis). As to the kind of experiment: ssDAF-12 driven luciferase reporter activation – cell-based, luminescence, HEK293, GRIP1 co-expression, lit1-tk-luc, primary screen (AID 652126).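 Further: 0% = DMSO-only wells and 100% = 3 µM delta7-dafachronic acid wells.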 Particulars: HEK293 ssDAF-12/GRIP1 lit1-tk-luc reporter, at 6.8 µM, active compounds read high, % of 3 µM dafachronic acid response. (In general: A reporter such as luciferase makes a cellular process visible.)
As for `Cc1cc(NC(=O)Nc2ccccc2[N+](=O)[O-])no1`, the activation was 0.25%.
Take `Cc1cc(S(=O)(=O)NCc2ccccn2)c(Cl)cc1Cl`: the activation was -1.84%.
For the molecule `CCn1c(SCC(=O)Nc2nccs2)nnc1-c1ccco1`, the activation was -1.06%.
Then `O=C(OC12CCCN(C1)/C(=C/c1cccnc1)C2)C1CCCC1` (centres undefined), with -1.43%.
In the case of `O=C(NCCCc1ccccc1)[C@H](Cc1ccccc1)NC1(C(=O)NCCc2c[nH]c3ccccc23)CCC1`, the activation is -0.89%.
With `Cc1cccc(-n2nc3c(c2NC(=O)c2cc4ccccc4o2)CS(=O)(=O)C3)c1`, the activation is -0.31%.
Take `COC(=O)C[C@H]1CC[C@H]2[C@H](COc3ccc(NC(=O)C4CC4)cc3C(=O)N2C)O1`: the activation is -1.49%.
Consider `Cc1nc2ccc(S(=O)(=O)NCC(=O)O)cc2s1`, for which the activation was -0.93%.
As for `O=C(Nc1ccc(Br)cc1)OCCN1C(=O)CCC12CCC(c1ccccc1)CC2` (centres undefined), the activation was -0.35%.
On to `CCC(C)C(=O)Nc1cc([N+](=O)[O-])ccc1Cl` (centres undefined), for which the activation is -1.16%.
Regarding `O=C(C1CCN(C2CCN(Cc3cccc4c3OCO4)CC2)CC1)N1CCOCC1`, the activation was -0.29%.
As for `COc1cccc(NC(=O)Nc2ccc(F)cc2)c1`, the activation is 1.74% (active).
The result for `O=C(Nc1ccn(Cc2ccccc2)n1)c1n[nH]c([N+](=O)[O-])c1Cl` reads 1.07% (active); that for `Cc1ccc2cc(/C=N/Nc3ccc(C(=O)O)cc3)c(Cl)nc2c1`, 0.95% (active); that for `CCn1c2ccccc2c2cc(NC(=O)CSc3nnc(-c4ccccc4)n3-c3ccc(C)cc3)ccc21`, -1.2%.
Take `O=c1c2c(nc3cc(-c4cccc(Cl)c4)[nH]n13)CCCC2`: the activation was 1.57% (active).
Regarding `Cc1ccc(NC(=S)NNC(=O)CSc2nnc(SCc3ccccc3Cl)s2)cc1`, the activation is -1.2%.
On to `O=C(NC1CCCC1)C1CSCCS(=O)(=O)N1Cc1ccccc1` (centres undefined), for which the activation was -1.05%.
In the case of `CC(=O)NC(c1cccc(F)c1)c1nc(-c2cccc(F)c2)cs1` (centres undefined), the activation is -0.87%.
The result for `COc1ccccc1C1=Nc2cccc3cccc(c23)N1` reads -1.81%.
Take `C=CS(=O)(=O)N(Cc1nnn(Cc2ccccc2)c1Br)[C@H](C(=O)OC)C(C)C`: the activation was -1.75%.
In the case of `COc1ccccc1OCc1nnc(SCC(N)=O)n1-c1ccccc1`, the activation is -1.54%.
Consider `Clc1ccc(-n2c(SC/C=C/c3ccccc3)nnc2-c2ccco2)cc1`, for which the activation is -1.68%.
For `CN(CCO)c1cccc2c1S(=O)(=O)N(Cc1cn(Cc3ccc(C(F)(F)F)cc3)nn1)Cc1ccccc1O2`, the activation was -0.96%.

The values above are taken from PubChem BioAssay AID652126 (The Scripps Research Institute Molecular Screening Center, 2013).
